Laboratory results reported in PubChem BioAssay AID1159580 (chemical genetic matrix, 2015).
Among all 5,500 compounds or so, about 2,000 (36%) were called active. About 18% were inconclusive and are not listed. Cut-off read from the data, not from the text of the source: active = normalized growth mostly below about 0.91 (no sharp cut-off); inconclusive = no clear call, values can overlap the other calls; inactive = mostly above about 0.92. Some of the results follow.

Experiment: chemical genetic growth profiling, strain panel (AID 1159580);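 note: tested at 20 µM; growth read once vehicle control cultures reached saturation at 30 °C; 1 = growth at the plate median or of vehicle wells; lower values mean less growth of the strain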
Details: growth OD

Measured: normalized growth

COc1ccccc1N=C(N)SCc1ccccc1
inactive: S. cerevisiae deletion strains, locus YAL013W, strain DEP1, stronger effect = lower value 1.01 | S. cerevisiae deletion strains, locus YBR229C, strain ROT2, stronger effect = lower value 1.01 | S. cerevisiae deletion strains, locus YCL061C, strain MRC1, stronger effect = lower value 1.01 | S. cerevisiae deletion strains, locus YDL101C, strain DUN1, stronger effect = lower value 1 | S. cerevisiae deletion strains, locus YDR150W, strain NUM1, stronger effect = lower value 0.923 | S. cerevisiae deletion strains, locus YEL061C, strain CIN8, stronger effect = lower value 1 | S. cerevisiae deletion strains, locus YGR078C, strain PAC10, stronger effect = lower value 1.01 | S. cerevisiae deletion strains, locus YHR030C, strain SLT2, stronger effect = lower value 1.03 | S. cerevisiae deletion strains, locus YHR087W, strain rtc3, stronger effect = lower value 1.01 | S. cerevisiae deletion strains, locus YJL187C, strain SWE1, stronger effect = lower value 1.01 | S. cerevisiae deletion strains, locus YJR043C, strain POL32, stronger effect = lower value 1.01 | S. cerevisiae deletion strains, locus YJR075W, strain HOC1, stronger effect = lower value 1.01 | S. cerevisiae deletion strains, locus YKL190W, strain CNB1, stronger effect = lower value 1.01 | S. cerevisiae deletion strains, locus YLR039C, strain RIC1, stronger effect = lower value 1.02 | S. cerevisiae deletion strains, locus YLR058C, strain SHM2 (second series), stronger effect = lower value 1.01 | S. cerevisiae deletion strains, locus YLR085C, strain ARP6, stronger effect = lower value 1.03 | S. cerevisiae deletion strains, locus YLR262C, strain YPT6, stronger effect = lower value 0.999 | S. cerevisiae deletion strains, locus YML094W, strain GIM5, stronger effect = lower value 0.988 | S. cerevisiae deletion strains, locus YMR219W, strain ESC1, stronger effect = lower value 1.01 | S. cerevisiae deletion strains, locus YMR263W, strain SAP30, stronger effect = lower value 1.01 | S. cerevisiae deletion strains, locus YMR307W, strain GAS1, stronger effect = lower value 1.06 | S. cerevisiae deletion strains, locus YNL128W, strain TEP1, stronger effect = lower value 1.01 | S. cerevisiae deletion strains, locus YNL153C, strain GIM3, stronger effect = lower value 1 | S. cerevisiae deletion strains, locus YNL298W, strain CLA4 (second series), stronger effect = lower value 0.998 | S. cerevisiae deletion strains, locus YNL322C, strain KRE1, stronger effect = lower value 1.01 | S. cerevisiae deletion strains, locus YNR030W, strain Alg12, stronger effect = lower value 1.02 | S. cerevisiae deletion strains, locus YPL055C, strain LGE1, stronger effect = lower value 0.928 | S. cerevisiae deletion strains, locus YPL241C, strain CIN2, stronger effect = lower value 0.994 | S. cerevisiae deletion strains, locus YPR135W, strain CTF4, stronger effect = lower value 0.962 | S. cerevisiae strains, strain wild type, stronger effect = lower value 1.01
